Consider 27 compounds from ChEMBL document CHEMBL4513146, “CO-ADD screening of Karazin Kharkiv National University (Ukraine) compounds”.

The subject of one assay is Klebsiella pneumoniae. The settings on record: Concentration 32 ug.mL-1;; ASSAY_TEST Inhibition of Bacterial Growth; detection method Absorption (OD600); MEDIA CAMHB; plate type 384well; NBS; CORNING #3640; time 18 hr.
The test system of a further assay is Candida albicans. To be noted: Concentration 32 ug.mL-1; ASSAY_TEST Inhibition of Fungal Growth; detection method Absorption (OD530).
Another assay deals with Cryptococcus neoformans. The settings on record: Concentration 32 ug.mL-1; ASSAY_TEST Inhibition of Fungal Growth; detection method Resazurin; Absorption (OD600-OD570); plate type 384well; NBS; CORNING #3640. In general terms: The colour change of resazurin is a common sign of viable cells or microbes.

Molecules are shown by their SMILES. Measured potencies and affinities stand elsewhere.

In general, Inhibition refers to the drop in the measured response relative to a control, in per cent. As for `CCc1ccc(N(Cc2ccccc2C)S(=O)(=O)c2cccn3c(C)nnc23)cc1`, the Inhibition is 3.93% with Klebsiella pneumoniae, 5.07% with Candida albicans and -8.38% with Cryptococcus neoformans.

As for `CCCCN(C)c1ccc2nnc(CCc3nc(-c4ccc(C(F)(F)F)cc4)no3)n2n1`, the Inhibition with Klebsiella pneumoniae was 5.43%; in the assay on Candida albicans, 2.75%; in the assay with Cryptococcus neoformans, -13.06%.

As for `COc1ccc(C)cc1NC(=O)Cn1nc2c(N3CCSCC3)nc3ccccc3n2c1=O`, the Inhibition in the assay with Klebsiella pneumoniae was 14.66%; in the assay on Candida albicans, -2.66%; in the assay with Cryptococcus neoformans, -24.78%.

For the compound `O=C(Cn1nc2c(N3CCOCC3)nccn2c1=O)Nc1cc(C(F)(F)F)ccc1Cl`, the Inhibition in the assay with Klebsiella pneumoniae is recorded as 12.08%; with Candida albicans, 2.84%; in the assay with Cryptococcus neoformans, -4.39%.

As to `Cc1ccc(Sc2nccn3c(=O)n(CC(=O)N4CCN(c5ccccc5F)CC4)nc23)c(C)c1`, the results for the Inhibition with Klebsiella pneumoniae, in the assay with Candida albicans and in the assay with Cryptococcus neoformans were 9.62%, 0.22% and -25.75%, respectively.

For the compound `COc1ccc(-c2cc3c4nn(CC(=O)Nc5cccc(OC)c5)c(=O)n4ccn3n2)cc1`, the values for the Inhibition with Klebsiella pneumoniae, with Candida albicans and in the assay with Cryptococcus neoformans were 10.26%, 17.22% and -23.01%, respectively.

`Cc1ccc(-c2ccc3nn(Cc4ccc5c(c4)OCO5)c(=O)n3n2)cc1C`: the Inhibition in the assay on Klebsiella pneumoniae was 2.14%; in the assay on Candida albicans, 1.11%; in the assay with Cryptococcus neoformans, -18.91%.

Regarding `COc1ccc(Cl)cc1NC(=O)CSc1nnc2c(=O)n(-c3ccc(C)c(C)c3)ccn12`, the Inhibition in the assay with Klebsiella pneumoniae is on record as 15.8%; in the assay with Candida albicans, 0.63%; in the assay with Cryptococcus neoformans, -9.59%.

On to `O=C(Cn1nc2ccc(Sc3cccc(F)c3)nn2c1=O)NCc1ccc(C(F)(F)F)cc1`, for which the Inhibition in the assay on Klebsiella pneumoniae is listed as 8.35%; in the assay on Candida albicans, 1.44%; in the assay on Cryptococcus neoformans, -8.13%.

Turning to `Cn1c(=O)c2sccc2n2c(=O)n(CCOc3ccccc3)nc12`, the results for the Inhibition in the assay on Klebsiella pneumoniae, in the assay with Candida albicans and with Cryptococcus neoformans were 1.76%, -1.1% and -29.95%, respectively.

`CCCNC(=O)Cn1nc2n(Cc3ccco3)c(=O)c3sccc3n2c1=O`: the Inhibition is recorded as 8.71% with Klebsiella pneumoniae, 5.01% in the assay with Candida albicans and -16.3% with Cryptococcus neoformans.

Take `Cc1ccc(NC(=O)Cn2nc3c4cc(-c5ccc(C)c(C)c5)nn4ccn3c2=O)c(Cl)c1`: the Inhibition in the assay with Klebsiella pneumoniae is on record as 13.54%; with Candida albicans it was -1.09%; in the assay with Cryptococcus neoformans it was -13%.

Turning to `COc1cccc(Oc2nccn3c(=O)n(CC(=O)NCc4cccs4)nc23)c1`, the Inhibition in the assay with Klebsiella pneumoniae was 11.61%; in the assay with Candida albicans, 0.8%; in the assay on Cryptococcus neoformans, -9.44%.

With `Cc1ccc(CNC(=O)Cn2nc3c(Sc4ccc(C)cc4C)nccn3c2=O)cc1`, the Inhibition is listed as 3.93% in the assay with Klebsiella pneumoniae, 2.64% with Candida albicans and -16.78% in the assay with Cryptococcus neoformans.

As for `C=Cc1ccc(Cn2nc3c(=O)n(-c4ccc(C)c(C)c4)ccn3c2=O)cc1`, the Inhibition in the assay on Klebsiella pneumoniae was 9.34%; in the assay with Candida albicans, 3.74%; with Cryptococcus neoformans, -5.84%.

On to `COC(=O)c1ccc(NC(=O)Cn2nc3c4cc(-c5ccc(OC)cc5)nn4ccn3c2=O)cc1`, for which the Inhibition in the assay with Klebsiella pneumoniae is 9.58%; with Candida albicans, 0.9%; with Cryptococcus neoformans it was -33.46%.

In the case of `COc1cc(NC(=O)C(C)Sc2nnc3c(=O)n(-c4ccc(C)c(C)c4)ccn23)cc(OC)c1` (stereo unspecified), the Inhibition is listed as 1.23% with Klebsiella pneumoniae, 2.85% in the assay with Candida albicans and -8.2% with Cryptococcus neoformans.

On to `CC(=O)c1cccc(NC(=O)CSc2nnc3ccc(C(=O)Nc4cccc(F)c4)cn23)c1`, for which the results for the Inhibition in the assay on Klebsiella pneumoniae, in the assay on Candida albicans and in the assay with Cryptococcus neoformans were 7.28%, 5.29% and -6.79%, respectively.

For the compound `COc1ccc(NC(=O)Cn2nc3nc(N4CCOCC4)ccn3c2=O)cc1Cl`, the results for the Inhibition in the assay with Klebsiella pneumoniae, with Candida albicans and in the assay with Cryptococcus neoformans were 17.46%, 1.98% and -8.34%, respectively.

In the case of `CCOc1ccc(C(=O)CSc2nnc3c(=O)n(-c4ccc(Br)cc4)ccn23)cc1`, the Inhibition is 15.85% in the assay with Klebsiella pneumoniae, 8.18% with Candida albicans and -11.96% in the assay with Cryptococcus neoformans.

On to `Cc1cc(C)c(NC(=O)CSc2nc3ccccc3n3c(C)nnc23)c(C)c1`, for which the values for the Inhibition in the assay on Klebsiella pneumoniae, in the assay with Candida albicans and in the assay with Cryptococcus neoformans were 10.14%, 1.31% and -7.76%, respectively.

Consider `CCCCOc1ccc(-c2cc3c4nnc(SCC(=O)Nc5cc(C)ccc5OC)n4ccn3n2)cc1`, for which the figures for the Inhibition in the assay on Klebsiella pneumoniae, with Candida albicans and with Cryptococcus neoformans were -4.93%, 45.46% and -16.58%, respectively.

As to `CC(C)c1nnc2c(=O)n(CC(=O)Nc3ccc(Br)cc3F)c3ccccc3n12`, the Inhibition with Klebsiella pneumoniae was 12.63%; in the assay with Candida albicans, 1.97%; in the assay with Cryptococcus neoformans it was -15.71%.

For `Cc1cccc(Sc2nccn3c(=O)n(CC(=O)N4CCN(c5ccc(F)cc5)CC4)nc23)c1`, the figures for the Inhibition in the assay with Klebsiella pneumoniae, in the assay on Candida albicans and with Cryptococcus neoformans were -8.7%, 3.19% and -30.97%, respectively.

In the case of `COc1ccccc1NC(=O)Cn1nc2n(CCCOC(C)C)c(=O)c3ccccc3n2c1=O`, the Inhibition in the assay with Klebsiella pneumoniae is given as 12.77%; with Candida albicans, 2.2%; with Cryptococcus neoformans it was -35.55%.

On to `COc1ccc(OC)c(NC(=O)Cn2nc3ccc(SCc4ccc(Cl)cc4)nn3c2=O)c1`, for which the values for the Inhibition in the assay with Klebsiella pneumoniae, in the assay on Candida albicans and in the assay on Cryptococcus neoformans were 2.51%, 9.63% and -22.41%, respectively.

Turning to `COc1ccc(C)cc1NC(=O)CSc1nc2ccccc2n2cnnc12`, the values for the Inhibition in the assay on Klebsiella pneumoniae, with Candida albicans and in the assay with Cryptococcus neoformans were 9.24%, 2.39% and -3.58%, respectively.
